{
  "source": "PubChem BioAssay AID720724",
  "about": "(Broad Institute, 2013)",
  "note": "Entries with a potency or affinity are not part of this list. Values without a mark were called inactive.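 Rule for the calls: active = signal falls with a fitted half-maximal dose at most twice the top dose, in every run; inconclusive = steady partial drop, poor fit, or runs disagree; inactive = flat, rising or too weak in every run.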",
  "data": [
    {"experiment": "inhibitors of control Renilla luciferase reporter, dose response, counter-screen for Shn3 3'UTR targeting project, Clone20-Shn3RL cells, dual-Glo, cherry-pick, set 2 (AID 720724)", "settings": "renilla luciferase luminescence, 24 h; series mostly up to 35 µM; activity change, negative = inhibition: at the top concentration", "units": {"activity change, negative = inhibition": "%"}, "values": [
      {"smiles": "O=C(c1n[nH]c(=O)c2ccccc12)N1CCN(C2c3ccccc3-c3ccccc32)CC1", "activity change, negative = inhibition": -29.2},
      {"smiles": "COc1cccc(-n2c(C)nc3c(cnn3-c3ccc(Cl)cc3)c2=O)c1", "activity change, negative = inhibition": -25},
      {"smiles": "Cn1c(=O)c2c(nc(NCc3ccco3)n2CCc2ccccc2)n(C)c1=O", "activity change, negative = inhibition": -28.3},
      {"smiles": "CC(=O)Nc1ccc(OCC(=O)Nc2ccc(Cl)c(S(=O)(=O)N3CCOCC3)c2)cc1", "activity change, negative = inhibition": -40},
      {"smiles": "CCOC(=O)c1cn(CC(=O)Nc2cccc(Cl)c2C)nn1", "activity change, negative = inhibition": -30},
      {"smiles": "CCOC(=O)C1CCCN(S(=O)(=O)c2ccc(S(=O)(=O)N3CCCC3)cc2)C1", "note": "(configuration not stated)", "activity change, negative = inhibition": -42.5},
      {"smiles": "CCN(CC)c1ccc(NC(=O)CN2C(=O)CSc3ncccc32)c(C)c1", "activity change, negative = inhibition": -30},
      {"smiles": "CC(C)[C@H](NC(=O)OC(C)(C)C)c1nnc(S(=O)(=O)Cc2c(F)cccc2Cl)o1", "activity change, negative = inhibition": -20},
      {"smiles": "Cc1ccc(CNC(=O)c2cc3c(C)nc4ccccc4c3o2)cc1", "activity change, negative = inhibition": -22.5},
      {"smiles": "O=C(Nc1nc(-c2ccccc2)cs1)C1CCCCN1S(=O)(=O)c1ccccc1", "note": "(configuration not stated)", "activity change, negative = inhibition": -20},
      {"smiles": "O=C(NCCc1ccccc1)c1ccc2c(c1)OCCO2", "activity change, negative = inhibition": 0},
      {"smiles": "CCOc1ccc(N(C)S(=O)(=O)c2cc(-c3cc(C)no3)ccc2C(C)C)cc1", "activity change, negative = inhibition": -20},
      {"smiles": "Cc1c(C)c2ccc(OCC(=O)Nc3ccccn3)c(C)c2oc1=O", "activity change, negative = inhibition": -12.5},
      {"smiles": "CCn1c(CNC(=O)c2cc(OC)c(OC)c(OC)c2)cc2cc(C)ccc21", "activity change, negative = inhibition": -10},
      {"smiles": "Cc1cccc(CSc2cccc3cccnc23)c1", "activity change, negative = inhibition": 33.3},
      {"smiles": "COc1ccc(CC(=O)Nc2ccncc2Cl)cc1", "activity change, negative = inhibition": -20},
      {"smiles": "Cn1nc(CC(=O)Nc2ccc3c(c2)OCCO3)c2ccccc2c1=O", "activity change, negative = inhibition": -22.5}
    ]}
  ]
}
